Assay [1] deals with Vero E6 infected with SARS-CoV-2. The assay can be described thus: morphology score (similarity to uninfected cells); higher = more like uninfected cells. As to conditions: 24 h.
The test system is the same in assay [2]. Nature of the assay: SARS-CoV-2 infection rate relative to infected DMSO; higher = more infection, active = 60 or less. The conditions noted are these: 24 h.

SMILES strings stand for the structures.

`COc1cc(C[C@H](C)[C@H](C)Cc2ccc3c(c2)OCO3)ccc1O` [macelignan] (10 µM) gave a morphology score in assay [1] of 0.185. For the same molecule, the SARS-CoV-2 infection rate in assay [2] was 102% (inactive).
Molecule `CN1CCN(C(=O)c2nc3ccc(Cl)cc3[nH]2)CC1` (10 µM) gave a morphology score in assay [1] of 0.119. Further, the SARS-CoV-2 infection rate in assay [2] is 108% (inactive).
For `O=C(O)CCCN1CCC(O[C@@H](c2ccc(Cl)cc2)c2ccccn2)CC1` [bepotastine] (10 µM) the same measures were 0.0921 and 90% (inactive).
For `CC1(c2ccccc2)OC(C(=O)O)=CC1=O` (centres undefined) [acifran] (10 µM) the same measures were 0.119 and 102% (inactive).
For `CCN(CC)C(=S)SSC(=S)N(CC)CC` [disulfiram] (10 µM) the same measures were 0.548 and 23% (active).
For `CCCCCCCCCCCCCCCC(=O)OC[C@@H](NC(=O)C(Cl)Cl)[C@H](O)c1ccc([N+](=O)[O-])cc1` [chloramphenicol-palmitate] (10 µM), the morphology score in assay [1] stood at 0.04. The SARS-CoV-2 infection rate in assay [2] was 106% (inactive).
As for `C[C@]12CCC(=O)C=C1CC[C@@H]1[C@@H]2CC[C@@]2(C)[C@H]1CC[C@]2(O)C(=O)CO` [cortodoxone] (10 µM), the morphology score in assay [1] was 0.0341. For the same molecule, the SARS-CoV-2 infection rate in assay [2] was 98% (inactive).
For `CC[C@@H](C(=O)[C@@H](C)[C@@H](O)[C@H](C)[C@@H]1O[C@@H]([C@@H](CC)C(=O)O)CC[C@@H]1C)[C@H]1O[C@]2(C=C[C@@H](O)[C@]3(CC[C@@](C)([C@H]4CC[C@](O)(CC)[C@H](C)O4)O3)O2)[C@H](C)C[C@@H]1C` [Salinomycin (Procoxacin)] (10 µM) the same measures were -0.00386 and 108% (inactive).
For `N#Cc1cccc(-c2nc(-c3cccnc3)no2)c1` (10 µM) the same measures were 0.143 and 98.5% (inactive).
For `Cc1ccc(C[N+](C)(C)C)o1` [5-methylfurmethiodide] (10 µM) the same measures were -0.123 and 117% (inactive).
With `C[C@H](Cc1ccc(O)c(O)c1)[C@@H](C)Cc1ccc(O)c(O)c1` [masoprocol] (10 µM), in assay [1], the morphology score was 0.0645. Besides, in assay [2], the SARS-CoV-2 infection rate was 90% (inactive).
Consider `C[C@]12CC[C@H](O)C[C@H]1CC[C@@H]1[C@@H]2CC[C@]2(C)[C@@](O)(c3ccoc3)CC[C@]12O` [rostafuroxine] (10 µM), for which the morphology score in assay [1] was -0.206. In addition, in assay [2], the SARS-CoV-2 infection rate is 118% (inactive).
For `CN(C)CCOC(c1ccc(Cl)cc1)c1ccccn1` (centres undefined) [carbinoxamine] (10 µM) the same measures were 0.075 and 96% (inactive).
For `Cc1ccc(C(=O)Nc2ccc(CN3CCN(C)CC3)c(C(F)(F)F)c2)cc1C#Cc1cnc2[nH]ncc2c1` (10 µM) the same measures were 0.453 and 98% (inactive).
For `O=C(NOCC1CC1)c1ccc(F)c(F)c1Nc1ccc(I)cc1Cl` (10 µM) the same measures were 0.0812 and 100% (inactive).
`C[C@H]1COc2c(C3(N)CC3)c(F)cc3c(=O)c(C(=O)O)cn1c23` [pazufloxacin] (10 µM) had a morphology score in assay [1] of 0.202. In addition, the SARS-CoV-2 infection rate in assay [2] was 103% (inactive).
In the case of `CC(C)(N)Cc1ccccc1` [phentermine] (10 µM), the morphology score in assay [1] was -0.154. Moreover, the SARS-CoV-2 infection rate in assay [2] is 118% (inactive).
The molecule `COc1cc(NS(C)(=O)=O)ccc1Nc1c2ccccc2nc2ccccc12` [amsacrine] (10 µM) gave a morphology score in assay [1] of -0.0803. Moreover, the SARS-CoV-2 infection rate in assay [2] was 108% (inactive).
For `O=C(O)C(Cc1ccccc1[N+](=O)[O-])=NNc1nc(-c2ccc(Cl)c(Cl)c2)cs1` (10 µM), the morphology score in assay [1] is 0.23. For the same molecule, the SARS-CoV-2 infection rate in assay [2] was 102% (inactive).
For `O=C(O)C1CSCN1` (centres undefined) [timonacic] (10 µM) the same measures were -0.0905 and 110% (inactive).
For `CC1CS(=O)(=O)CCN1/N=C/c1ccc([N+](=O)[O-])o1` (centres undefined) [nifurtimox] (10 µM) the same measures were 0.0407 and 102% (inactive).
The molecule `OCCn1cc(-c2cnc3nnn(Cc4ccc5ncccc5c4)c3n2)cn1` (10 µM) returned a morphology score in assay [1] of -0.0332. The SARS-CoV-2 infection rate in assay [2] was 99% (inactive).
For `C[C@]12C=CC(=O)C=C1CC[C@@H]1[C@@H]2[C@@H](O)C[C@@]2(C)[C@H]1CC[C@]2(O)C(=O)COC(=O)CCC(=O)O` [prednisolone-hemisuccinate] (10 µM) the same measures were 0.166 and 94% (inactive).
For `CN1CCc2c(c3ccccc3n2Cc2ccccc2)C1` [mebhydrolin] (10 µM) the same measures were 0.242 and 104% (inactive).
Consider `CN1CCN(c2ccc(C(=O)Nc3n[nH]c4ccc(Cc5cc(F)cc(F)c5)cc34)c(NC3CCOCC3)c2)CC1` [entrectinib] (0.833333 µM), for which the morphology score in assay [1] is 0.134. The SARS-CoV-2 infection rate in assay [2] was 96.5% (inactive).
For `C=CC(=O)Nc1cccc(Nc2nc(Nc3ccc(Oc4ccnc(C(=O)NC)c4)cc3)ncc2F)c1` (0.833333 µM) the same measures were 0.147 and 110% (inactive).
In the case of `NC(=O)c1cccc(-c2cccc(OC(=O)NC3CCCCC3)c2)c1` (10 µM), the morphology score in assay [1] is 0.00303. The SARS-CoV-2 infection rate in assay [2] is 104% (inactive).

For the origin of these results see the supplement of paper PMC13380429.
